A number with no mark means an inactive call.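 The calls were made as follows, unless noted: active = RAM network inhibition above 8.4% in each of two replicates, 3 SD over the compound average; inconclusive = above 8.4% inhibition in only one replicate; inactive = 8.4% inhibition or less in each replicate.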

In general, inhibition refers to the percentage by which the read-out fell short of the control.

One test in a line: RAM pathway blockade in budding yeast – dse1pr::URA3 reporter, 5-FOA selection, pilot screen (AID 869;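 active = inhibition over a set limit, the all-compound mean plus 3 SD, in both replicate runs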;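 also: 0% = DMSO wells with no growth and 100% = 10 µM 1-NA-PP1 with full growth; RAM network block rescues cells from 5-FOA so hits raise OD615 growth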). The conditions noted are these: S. cerevisiae dse1pr::URA3 5-FOA growth, OD615, 2 d; at 10 µM; stronger effect = higher value; strain carries analog-sensitive mutant Cbk1 kinase.
In the case of `COc1ccc(-c2cc(N)n(S(=O)(=O)Cc3ccccc3)n2)c(OC)c1`, the inhibition was 2.42%. Same read-out and setting: in the case of `CC1CN(c2ncnc3c2cnn3-c2ccc(Cl)cc2)CC(C)O1` (centres undefined) it was 1.4%; in that of `NS(=O)(=O)c1ccc(CCNC(=O)C2CCCN(S(=O)(=O)c3cccnc3)C2)cc1` (centres undefined), 1.63%; in that of `O=C(O)c1ccc(NS(=O)(=O)c2cccc3cccnc23)cc1`, 2.25%. As to `Cc1ccc(C(=O)Nc2nc3ccccc3n2CCN2CCCC2)cc1`, the inhibition is 0.665%. The same measure, in the same setting: for `CC(C)c1nnc(NC(=O)CSc2ncn[nH]2)s1` the value was 0.135%; for `Cc1cc(C)c(NC(=O)C(C)(C)C)c(Cl)c1`, 1.72%.

In the case of `CCOc1ccc(Nc2cc(C)nc3nc(C)nn23)cc1`, the inhibition was 0.67%.

A further test can be described thus: RAM signaling pathway blockade in yeast – S. cerevisiae, Pdr1DBD-CYC8 efflux-inhibited sensitized strain, primary screen (AID 1298).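 Also: 0% = DMSO untreated cells without growth and 100% = 10 µM 1-NA-PP1 full growth; higher means more yeast growth rescued from 5-FOA killing.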 Conditions: S. cerevisiae cbk1-as DSE1-URA3 strain, 5-FOA growth OD615, 2 d; at 50 µM; stronger effect = higher value.
Turning to `Cc1cc2ncn(CC(O)COC3CCCCC3)c2cc1C` (centres undefined), the RAM network inhibition is 4.21%. For the compound `CCOC(=O)c1sc(NC(=O)c2ccco2)nc1-c1ccccc1`, the RAM network inhibition is 4.08%. With `COc1ccc(S(=O)(=O)N2CCC(C(=O)Nc3cccc(Cl)c3)CC2)cc1OC`, the RAM network inhibition is 1.52%. Regarding `Cc1cccc(N(C)c2cc(C)nc3ncnn23)c1`, the RAM network inhibition was 4.73%.

For `CCOC(=O)C1CCCN(C(=O)Cn2sc3nc(C)cc(C)c3c2=O)C1` (centres undefined), the RAM network inhibition was 2.71%. On to `CCc1ccc(NC(=O)CSc2nc3c(c(=O)n(C)c(=O)n3C)n2C)cc1`, for which the RAM network inhibition is 0.68%. Same read-out and setting: in the case of `COCCNC(=O)c1ccccc1NC(=O)C1COc2ccccc2O1` (centres undefined) it was 4.39%; in that of `COc1ccc(S(=O)(=O)Cc2ccc(C(=O)N3CCc4ccccc4C3)o2)cc1`, 7.28%; in that of `CC1Cc2ccccc2N1C(=O)Cn1cnc2ccccc2c1=O` (centres undefined), -0.47%. On the same count and under the same terms, for `Brc1cccc(-c2nc(-c3ccncc3)no2)c1` the value was 3.3%; for `COc1ccc(OC)c(NC(=O)NC2(C(F)(F)F)Oc3ccccc3O2)c1`, 4.64%; for `CC(C)c1ccc(NC(=O)c2cccnc2)cc1`, 2.26%. For the compound `Cc1ccc2oc3c(c(=O)c2c1)C(c1cccs1)N(CCCN(C)C)C3=O` (centres undefined), the RAM network inhibition was -1.13%. Same read-out and setting: for `COc1ccc(CC(=O)N2CC3(C)CC2CC(C)(C)C3)cc1OC` (centres undefined) the value was 6.83%; for `COc1ccc(C2C(C(=O)c3ccco3)=C(O)C(=O)N2Cc2cccnc2)cc1OC` (centres undefined), 0.66%; for `COc1ccc(OCC(=O)OCCN2C(=O)c3ccccc3C2=O)cc1`, 8.21%. For the compound `COc1ccc(C2C(C(=O)NCC3CCCO3)c3cc(OC)c(OC)cc3C(=O)N2C)cc1OC` (centres undefined), the RAM network inhibition is 0.94%. Consider `Cc1ccccc1CSc1nnc(-c2ccco2)n1Cc1ccco1`, for which the RAM network inhibition was 0.99%. Same read-out and setting: for `Cc1nc(CNS(=O)(=O)c2ccccc2F)cs1` the value was -0.57%. Regarding `CC1CC(C(O)c2ccccn2)C(=O)C(C(O)c2ccccn2)C1` (centres undefined), the RAM network inhibition was -0.58%. Still for that read-out and setting: in the case of `CCCC(c1c(C)n(C)n(-c2ccccc2)c1=O)c1c(C)n(C)n(-c2ccccc2)c1=O` it was 4.48%; in that of `CS(=O)(=O)N(Cc1ccc(C(=O)NCc2ccco2)cc1)c1ccccc1`, 4.76%; in that of `CC(C)Cc1cc(C(=O)Nc2cc(Cl)ccc2Cl)no1`, 1.67%. On the same count and under the same terms, in the case of `Cc1cc(F)ccc1S(=O)(=O)Nc1c(C)n(C)n(-c2ccccc2)c1=O` it was 2.26%; in that of `Cc1onc(-c2ccccc2)c1C(=O)Nc1cccc(C#N)c1`, 4.56%; in that of `O=C(c1ccccc1)c1ccc(OC(=O)N2CCOCC2)cc1`, 8.53%. As for `COC(=O)CN1C(=O)CC(C)(C)Sc2ccccc21`, the RAM network inhibition was 2.53%. With `Cc1cc(C)cc(N(CC(=O)NCc2ccco2)S(=O)(=O)c2c(C)noc2C)c1`, the RAM network inhibition was 5.53%. On the same count and under the same terms, for `COc1ccc(C)cc1NC(=O)CSc1nnc(-c2ccc(OC)c(OC)c2)n1N` the value was 7.82%.

`Cn1c(=O)oc2cc(S(=O)(=O)N3CCCc4ccccc43)ccc21`: the RAM network inhibition is 3.9%. Regarding `CC(C)(C)NC(=O)c1ccc(NC(=O)C2COc3ccccc3O2)cc1` (centres undefined), the RAM network inhibition is -0.88%. In the case of `CC1CCCC(C)N1c1nnc(N)s1` (centres undefined), the RAM network inhibition is 0.17%. The same measure, in the same setting: for `COc1ccc(-c2cc(N)n(S(=O)(=O)Cc3ccccc3)n2)c(OC)c1` the value was 5.13%; for `CC1CN(c2ncnc3c2cnn3-c2ccc(Cl)cc2)CC(C)O1` (centres undefined), 3.95%. Still for that read-out and setting: in the case of `NS(=O)(=O)c1ccc(CCNC(=O)C2CCCN(S(=O)(=O)c3cccnc3)C2)cc1` (centres undefined) it was 5.27%.

Turning to `O=C(O)c1ccc(NS(=O)(=O)c2cccc3cccnc23)cc1`, the RAM network inhibition is 1.04%.

Values taken from PubChem BioAssay.
